The panel holds about 83,000 compounds, 20% with a hit somewhere; the sample as a whole holds those more often.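 48-hour exposure, single concentration, 96-well plates; percent growth endpoint where 0 means no net growth. Active: below 10.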 Values without a mark were called inactive. Calls of active or inactive are those of the source.

This assay deals with COLO 205 colon. Briefly: NCI-60 one-dose screen, 48 h (100 = growth as untreated, 0 = no growth, -100 = all killed). Conditions: 10 µM unless noted.
Take `O=C1c2cc3c(cc2-c2c1c1cc(Cl)c(Cl)cc1c(=O)n2CCCn1ccnc1)OCO3`: the growth is 6.24% (active).
Turning to `CCCCCCCCOC(=O)CC[C@@H](C)[C@H]1CC[C@H]2[C@@H]3[C@H](OC(=O)CCN)C[C@@H]4C[C@H](OC(=O)CCN)CC[C@]4(C)[C@H]3C[C@H](OC(=O)CCN)[C@]12C`, the growth was 66.4%.
For `COc1ccc(-c2cnoc2-c2cc(OC)c3c(c2)OCCO3)cc1` the value was -58.4% (active); for `Cc1nn(-c2ccccc2)c2nc(C)n(-c3ccc(Br)cc3)c(=O)c12`, 1.32% (active); for `CCN(CC)CC(C)(C)C(=O)/C=C/c1ccccc1`, 53.4%.
For `Cc1ccc2cnc(N)c(C#Cc3cncc(C(=O)Nc4ccc(CN5CCN(C)CC5)c(C(F)(F)F)c4)c3)c2c1` the value was -70.3% (active); for `C[C@H](CCC(=O)O)[C@H]1CC[C@H]2[C@@H]3CC[C@@H]4/C(=C\c5ccco5)C(=O)/C(=C\c5ccco5)C[C@]4(C)[C@H]3CC[C@]12C`, 87.3%.
For `COc1ccc(-c2cc(-c3ccc(N(C)C)cc3)nc(NC(=O)c3ccncc3)n2)cc1`, the growth is 111%.
For `COc1ccc2c(c1)C(=O)/C(=C/c1cccc(OCC(=O)Nc3nc4c(s3)CCCC4)c1)O2` the value was -3.43% (active).
For `Cc1nc2sc(C(=O)Nc3cccc4c3OCCO4)c(N)c2cc1C(C)O` (stereo not drawn) the value was 5.86% (active); for `CCCCCCNC(=O)Oc1ccc(/C(=C(\C)c2ccccc2)c2ccc(OCCN(CC)CC)cc2)cc1`, -4.77% (active).
For `O=[N+]([O-])c1c(F)cccc1Nc1cccc(F)c1` the value was 121%; for `Nc1ccc2c(c1)C(=O)NC2=O`, 106%.
On to `CC(C)[C@@H]1CC[C@]2(C(=O)NCCCCN=C(N)N)CC[C@]3(C)[C@H](CC[C@@H]4[C@@]5(C)CCC(=O)C(C)(C)[C@@H]5CC[C@]43C)[C@@H]12`, for which the growth is 2.37% (active).
On to `CCc1ccccc1NC(=O)c1sc2nc3c(cc2c1N)C(=O)CCC3`, for which the growth is -7.87% (active).
On to `O=C1c2c[n+](Cc3ccccc3)ccc2-c2nc3ccccc3c3ccnc1c23`, for which the growth is -90.1% (active).
For `CCN(C(=O)CN1CCN(c2cc3c(cc2F)c(=O)c(C(=O)O)cn3CC)CC1)c1nc(-c2ccccc2)cs1` the value was -51.9% (active).
As for `O=C(Nc1ccc(F)cc1)Nc1ccc(CCO)cc1`, the growth is 132%.
For `CCCNc1nc(SC)nc(-c2cccc(N)c2)c1C#N` the value was 119%.
As to `CC/C(=C(\c1ccc(O)cc1)c1ccc(OCCN(C)CCN(C)C(=O)CCCCC(=O)c2c(C)[nH]c(/C=C3\N=C(c4ccc[nH]4)C=C3OC)c2C)cc1)c1ccccc1`, the growth is 91.3%.
For `c1c2c(cc3c1OCO3)Cc1cc3c(cc1Cc1cc4c(cc1C2)OCO4)OCO3` the value was 114%; for `C(=N\Nc1nnn(Cc2ccccc2)n1)/c1ccccc1`, 36.9%.
For `NS(=O)(=O)N(c1cc(C(F)(F)F)cc(C(F)(F)F)c1)C1CCN(Cc2ccc(F)cc2)CC1` the value was -62.7% (active); for `CC(=O)Oc1cc2cnc3c4cc(OC(C)=O)c(OC(C)=O)cc4ccc3c2cc1OC(C)=O`, 78%; for `O=C1C=CC(Nc2ccccc2[N+](=O)[O-])C1Nc1ccccc1[N+](=O)[O-]` (stereo not drawn), -79.2% (active).
For `O=C(COCc1c(-c2ccccc2)no[n+]1[O-])Nc1ccc(C(=O)/C=C/c2ccc3c(c2)OCO3)cc1` the value was 120%; for `CCOC(=O)c1c2c(n3ccc(NC(=O)CCN4CCOCC4)cc13)C(=O)c1ncccc1C2=O`, 37.9%; for `COc1cc2c(=O)n(CC3CCCCC3)c3c4cc[nH]c4ncc3c2cc1OC`, 6.79% (active).
For `COc1ccc(-c2cc(=O)[nH]c3c(OC)c4ccccc4c(OC)c23)cc1`, the growth is -58.8% (active).
For `Cn1c(=O)c2[nH]c(C(O)C(O)C(O)C(O)CO)nc2n(C)c1=O` (stereo not drawn) the value was 103%.
For `C=C1CCC2C3(C)COC(c4ccc(OC)cc4Br)OC3CCC2(C)C1/C=C/C1=CCOC1=O` (stereo not drawn) the value was 118%; for `COc1ccc(-c2cn3c(ccc4ccccc43)n2)cc1`, 112%; for `Cc1ccc(Nc2c(C(N)=O)cnc3ccc(-c4csc(N)n4)cc23)cc1`, 96.3%.
For `CCN(CC)CC#CCOC(=O)[C@]1(C)CCC[C@@]2(C)[C@H]1CC(C=O)=C1C=C(C(C)C)CC[C@@H]12` the value was 44.5%.
In the case of `CCCCCCCCCCCCS(=O)CC(C)O` (stereo not drawn), the growth was 110%.
For `c1ccc2sc(SCCCn3ccnc3)nc2c1` the value was 98.2%; for `CCCCCCCCCCCCCCCCCCNC(=O)[C@H]1CSC(c2ccc(OC)c(F)c2)N1` (stereo partly drawn), 102%.
For `O=C(/C=C\c1cccc([N+](=O)[O-])c1)c1ccccc1` the value was -71% (active).

(Values after PubChem BioAssay (NCI).)
